PubChem BioAssay (NCATS)
Inconclusive results are not listed. Calls of active or inactive are those of the source. Calls come from the whole dose curve; as a rule, active = well fitted cell-killing curve with a large enough effect; inconclusive = small, poorly fitted or top-dose-only effect, or effect the other way; inactive = flat fitted curve, though single readings scatter.

These compounds were tested on JEG-3 (assay: Primary qHTS to identify gynecologic anti-cancer compounds using libraries of approved drugs and bioactive compounds (AID 1345084; note: nearly all actives have a fitted effect of over 55% in size)). Conditions: Gynecologic cancer cell panel viability, ATPlite luminescence, 48 h; series mostly up to 57.5 µM; activity change, negative = cytotoxicity: at the top concentration.
Method in brief: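 Cytotoxicity screen measuring ATP content by luciferase luminescence. Each compound is applied at five concentrations for 48 h at 37 C with 5% CO2.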
% is set by controls: 0 for no effect and ±100 for the full control effect.

Structure (SMILES) | activity change, negative = cytotoxicity
COc1cccc(Cn2ncc3c4sc(S(C)=O)cc4n(C)c3c2=O)c1 (centres undefined) | 20.6% (inactive)
CC(C)CC(=O)O[C@@H]1O[C@H](CO)[C@@H](O[C@H]2O[C@H](C)[C@@H](N[C@H]3C=C(CO)[C@@H](O[C@H]4O[C@H](CO)[C@@H](O[C@H]5O[C@H](CO)[C@@H](O[C@H]6O[C@H](CO)[C@@H](O)[C@H](O)[C@H]6O)[C@H](O)[C@H]5O)[C@H](O)[C@H]4O)[C@H](O)[C@H]3O)[C@H](O)[C@H]2O)[C@H](O)[C@H]1O | 0.194% [at 11.6 µM] (inactive)
COc1ccc(C2COc3cc(O)ccc3C2)c(O)c1OC (centres undefined) | -15% (inactive)
CCN1CCN(C(=O)N[C@@H](C(=O)N[C@@H]2C(=O)N3[C@@H]2SC(C)(C)[C@@H]3C(=O)O)c2ccccc2)C(=O)C1=O | 3.11% (inactive)
COc1ccc(/C=C/C(N)=O)cc1OC | 10.3% (inactive)
N[C@@H](CC(=O)Nc1ccc(Oc2cc(F)c(F)cc2Br)cc1)C(=O)O | -6.81% (inactive)
COc1cc(O)cc2c1C(=O)OC(C)C2 (centres undefined) | -6.7% (inactive)
COc1cc(/C=C/C(=O)O[C@@H]2C[C@](O)(C(=O)O)C[C@@H](O)[C@H]2O)ccc1O | 11.4% [at 38.5 µM] (inactive)
Cc1cn(C[C@H](N)C(=O)O)c(=O)n(Cc2ccsc2C(=O)O)c1=O | -11.3% (inactive)
CC(O)C1CCC2C3CCC4CC(OC5OC(C(=O)O)C(O)C(O)C5O)CCC4(C)C3CCC12C (centres undefined) | 2.62% (inactive)
C/C=C1/[C@H](O[C@@H]2O[C@H](CO)[C@@H](O)[C@H](O)[C@H]2O)OC=C2C(=O)O[C@@H]3C[C@@H](C(C)CO)[C@H](COC(=O)C[C@H]21)[C@H]3C (some centres undefined) | -12.9% [at 25.3 µM] (inactive)
COc1ccc(NC(=O)c2ccc(-c3ccc(C(N)=O)cc3C)cc2)cc1N1CCN(C)CC1 | -3.43% (inactive)
Cc1cccc(-c2nn3c(c2-c2ccnc4ccc(C(N)=O)cc24)CCC3)n1 | -4.08% (inactive)
CC1(C)CC[C@]2(C(=O)OC3OC(CO)C(O)C(O)C3O)CC[C@]3(C)C(=CCC4[C@@]5(C)C[C@@H](O)[C@H](OC6OC(C(=O)O)C(O)C(O)C6O)C(C)(C)C5CC[C@]43C)[C@@H]2C1 (some centres undefined) | 17.5% [at 11.6 µM] (inactive)
O=C(NCC(=O)N1CCCC1)Nc1ccc2ccccc2c1 | 10% (inactive)
O=C(c1c2ccccc2cc2ccccc12)N1CCC(N2CCC[C@@H](C(=O)N3CCOCC3)C2)CC1 | 0.536% (inactive)
CC(C)c1ccc2c(c1)C(O)CC1C(C)(CO)CCCC21C (centres undefined) | -1.1% (inactive)
C=CCc1cc(OC)c(OC(C)C(O)c2ccc(O)c(OC)c2)c(OC)c1 (centres undefined) | 9.79% [at 38.5 µM] (inactive)
COc1cc(O)cc(O[C@@H]2O[C@H](CO)[C@@H](O[C@@H]3OC[C@](O)(CO)[C@H]3O)[C@H](O)[C@H]2O)c1OC | 0.59% [at 25.3 µM] (inactive)
CC1(C)COC(=O)[C@@H]1O[C@@H]1O[C@H](CO)[C@@H](O)[C@H](O)[C@H]1O | -0.0449% (inactive)

Structure (SMILES) | activity change, negative = cytotoxicity
C[C@@H]1O[C@@H](O[C@H]2[C@@H]3C=CO[C@@H](O[C@@H]4O[C@H](CO)[C@@H](O)[C@H](O)[C@H]4O)[C@@H]3[C@@]3(CO)O[C@@H]23)[C@H](O)[C@H](O)[C@H]1OC(=O)/C=C/c1ccc(O)cc1 | 13.3% [at 25.3 µM] (inactive)
Cc1c(NC(=O)N2CCOCC2)ccc2c1c1ccccc1n2C(C)C | 4.36% (inactive)
COC(=O)C1=COC(OC2OC(CO)C(O)C(O)C2O)C2C(COC(=O)/C=C/c3ccc(O)c(O)c3)C(O)C(O)C12 (centres undefined) | -7.15% [at 25.3 µM] (inactive)
O=C(OC[C@H]1O[C@H](O[C@]2(CO)O[C@H](CO)[C@@H](O)[C@@H]2O)[C@H](O)[C@@H](O)[C@@H]1O)c1ccc(O)cc1 | 4.95% [at 25.3 µM] (inactive)
C=CC(C)(O)C1CC2C3(C)CCCC(C)(C)C3C(O)C(O)C2(C)O1 (centres undefined) | 4.1% [at 38.5 µM] (inactive)
CC1CC(=O)[C@]2(O)C(C(=O)OCCc3ccc(O)c(O)c3)=CO[C@@H](O[C@@H]3O[C@H](CO)[C@@H](O)[C@H](O)[C@H]3O)[C@H]12 (some centres undefined) | 2.03% [at 25.3 µM] (inactive)
COc1cc(O)cc2c1C(=O)OC(C)CCCCCCC2 (centres undefined) | 1.05% (inactive)
C=C(C)[C@H]1CC[C@]2(C(=O)O)CC[C@]3(C)C(CCC4[C@@]5(C)CCC(=O)C(C)(C)C5CC[C@]43C)C12 (some centres undefined) | -6.91% [at 25.3 µM] (inactive)
OCC1OC(Oc2cc(O)cc(/C=C/c3ccc(OC4OC(CO)C(O)C(O)C4O)cc3O)c2)C(O)C(O)C1O (centres undefined) | -16.9% [at 25.3 µM] (inactive)
CC(C)[C@](O)(c1ccc2cc(OC(F)F)c(OC(F)F)cc2c1)c1cn[nH]n1 | -14% (inactive)
C/C=C1/[C@H](O[C@@H]2O[C@H](CO)[C@@H](O)[C@H](O)[C@H]2O)OC=C(C(=O)OC)[C@H]1CC(=O)OCCc1ccc(OC(=O)C[C@@H]2C(C(=O)OC)=CO[C@@H](O[C@@H]3O[C@H](CO)[C@@H](O)[C@H](O)[C@H]3O)/C2=C/C)cc1 | 15.1% [at 11.6 µM] (inactive)
C/C(=C/CO)CC[C@H]1[C@]2(C)C[C@H](O)CC(C)(C)[C@H]2CC[C@]1(C)O | 9.55% [at 38.5 µM] (inactive)
C[C@@H]1O[C@@H](O[C@@H]2\C=C/C=C\C=C/C=C\C[C@H](C)OC(=O)/C=C\[C@H]3O[C@@H]3C[C@H](O)C[C@]3(O)C[C@@H](O)[C@@H](C(=O)O)[C@H](C2)O3)[C@H](O)[C@H](N)[C@@H]1O | -3.67% [at 38.5 µM] (inactive)
COc1cc(C)c(C(=O)O[C@@H]2[C@H](O)[C@@H](CO)O[C@H]2n2ccc(=O)[nH]c2=O)c(OC)c1 | -7.32% [at 25.3 µM] (inactive)
C=C(CCO)C(=O)OCC1OCC(OC(=O)C(=C)CCO[C@@H]2O[C@H](CO)[C@@H](O)[C@H](O)[C@H]2O)C(O)C1O (some centres undefined) | 9.87% [at 25.3 µM] (inactive)
COc1ccc(/C=C/C(=O)N2CCCC2)cc1 | -3.98% (inactive)
C[C@@H]1O[C@@H](OC[C@H]2O[C@@H](OCc3ccccc3)[C@H](O)[C@@H](O)[C@@H]2O)[C@H](O)[C@H](O)[C@H]1O | 8.76% [at 25.3 µM] (inactive)
CC(=O)O[C@@H]1C=C2[C@H](CC[C@@]3(C)[C@@]2(O)CC[C@H]2Cc4c([nH]c5ccccc45)[C@@]23C)O[C@@H]1C(C)(C)O | -0.0365% [at 25.3 µM] (inactive)
Cc1cc(Cn2cnc3c2CC(C(=O)O)N(C(=O)C(c2ccccc2)c2ccccc2)C3)ccc1N(C)C (centres undefined) | 4.51% (inactive)
